# M1 ag parental: counter-screen for M1 agonists: effect in parental CHO-K1 cells | Fluo-8 calcium fluorescence; scaled to maximal ATP response, vehicle zero | activation, % at 3 µM | actives 0.48% (n = 360,000); in the data active = activation above about 15%;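 also: untransfected CHO-K1 host cells lacking M1 receptor as counterscreen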
# CHO-K1 Ca antag: counter-screen for M1 antagonists: effect in parental CHO-K1 cells | ATP-induced calcium, Fluo-8 fluorescence | inhibition, % at 3 µM | actives 0.6% (n = 360,000);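 active = inhibition above a per-plate cutoff, the plate's mean sample inhibition plus 3 SD, cut at about 24% in these data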;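 also: 0% = DMSO plus EC80 ATP and 100% = DMSO alone without ATP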
# CHRM1 agonist: human M1 muscarinic receptor agonism; activation, % at 3 µM; CHO-K1 hM1, Fluo-8 calcium fluorescence, agonist mode; 0% DMSO, 100% acetylcholine EC100; actives 0.33% (n = 360,000); P11229;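 active = activation above the run's mean compound activation plus 3 SD, cut at about 16% in these data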;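 also: peak over basal fluorescence ratio within a 140 s kinetic read after compound addition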
# M1 antag: blocks human M1 muscarinic receptor | P11229 | CHO-K1 hM1, Fluo-8 calcium fluorescence, ACh EC80 antagonist | inhibition, % at 3 µM | actives 1.3% (n = 360,000) | AID 588852;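 active = percent inhibition above its own plate's cutoff, namely the mean of that plate's compound wells plus 3 SD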;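 also: peak over basal fluorescence ratio during 140 s after agonist addition; 0% = ACh EC80 plus DMSO and 100% = DMSO alone without agonist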
# CHRM1 PAM: potentiates human M1 receptor response to acetylcholine; activation, % at 3 µM; AID 588819; actives 0.088% (n = 360,000); CHO-K1 hM1, Fluo-8 calcium fluorescence, ACh EC20; 0% = ACh EC20, 100% = maximal ACh; in the data active = activation above about 19%, passing the limit was not always enough
# CHO-K1 Ca PAM: nonselective activator or artifact in parental CHO-K1 calcium assay | actives 0.02% (n = 360,000) | AID 602247 | activation, % at 3 µM | ATP EC20, Fluo-8 calcium fluorescence; 0% at ATP EC20, 100% at ATP max;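 active = activation above the run cutoff, the mean activation of all test compounds plus 3 SD, cut at about 40% in these data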;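 also: peak over basal fluorescence ratio in a 140 s read after ATP addition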
# An asterisk follows results filed as active. Shown are actives, neighbours in structure and some others; about 2.3% of the full set was active somewhere.
SMILES,M1 ag parental,CHO-K1 Ca antag,CHRM1 agonist,M1 antag,CHRM1 PAM,CHO-K1 Ca PAM
C[C@H](NS(=O)(=O)c1ccc(F)cc1)C(=O)OCC(=O)c1c(N)n(C)c(=O)n(C)c1=O,1,1,-2,-1,7,6
COC(=O)c1ccccc1S(=O)(=O)N1CCC(C(=O)NCc2ccccn2)CC1,0,-4,-4,-3,0,1
Cc1ccccc1-c1nc2ccccc2c(=O)o1,-1,36*,1,-19,12,-11
CC(C)C(C(=O)N1CCN(Cc2ccccc2)CC1)c1ccccc1 (stereo not drawn),2,1,-8,89*,-28,3
O=C(NCC1CCCO1)c1ccc2c(c1)N(Cc1ccccc1)C(=O)CS2 (stereo not drawn),1,-3,-5,45*,-21,-7
CCn1c(SCC(=O)NCCc2ccc(F)cc2)nnc1-c1cccs1,0,26*,-4,16,-7,-7
CCOc1ccc(CCNC(=O)Cn2ncn3nc(-c4ccc(OC)cc4)cc3c2=O)cc1OCC,4,-3,2,-6,5,18
COc1cccc(C(=O)C2CCCN(Cc3cn[nH]c3C3CCCCC3)C2)c1 (stereo not drawn),0,17,-13,27,-23,-12
COc1ccc(/C=C2\CC/C(=C\c3ccc(OC)c(OC)c3)C2=O)cc1OC,2,3,-2,3,-2,-5
COc1ccc(S(=O)(=O)Nc2ccc(Cc3ccncc3)cc2)cc1C,12,-4,0,39*,-23,1
C=CCN(c1ccccc1OC)S(=O)(=O)c1cccc(C(=O)NCC(c2ccc(OC)cc2)N2CCCC2)c1 (stereo not drawn),1,-13,-9,34*,-24,-2
Cc1cc(C)n(CC(=O)N2c3ccccc3Sc3ccc(C(F)(F)F)cc32)n1,0,5,-10,62*,-27,4
O=C(Cc1c(O)c2ccccc2[nH]c1=O)OC1CCCCC1,-1,25*,-3,-6,5,-6
Cc1ccc(NC(=O)Cc2nc(-c3c[nH]c(C(=O)N4CCCC4)c3)cs2)c(C)c1,0,8,-7,-7,7,25
O=C(NCc1ccccc1C(F)(F)F)c1cccc2c1C(=O)c1ccc(N3CCC(N4CCCCC4)CC3)cc1S2(=O)=O,11,-1,2,39*,-28,15
OC(CNCCc1ccc(C(F)(F)F)cc1)COc1cccc2ccccc12 (stereo not drawn),3,-2,-2,4,6,22
CCOc1ccc2nc(N(CCN(CC)CC)C(=O)c3ccc([N+](=O)[O-])cc3)sc2c1,1,-19,-7,44*,-6,26
C=CCOc1ccc(/C=C/C(=O)OCC(=O)Nc2c(C)n(C)n(-c3ccccc3)c2=O)cc1,1,39*,-2,-16,4,-3
Nc1cc(=O)[nH]n1C1CCN(c2ccccc2)CC1,-1,26*,0,-5,3,-5
COc1ccc(-c2ccc(C(=O)NCc3cccs3)c3occc23)c(C)c1,1,-1,-5,2,-4,5
CCOC(=O)C1(C)CCCN(C(=O)c2ccccc2OC(F)(F)F)C1 (stereo not drawn),0,1,-4,-1,-1,15
COc1ccc(OCC(=O)NNC(=O)Cn2c(=O)cnc3ccccc32)cc1,0,8,2,-14,3,-17
c1ccc2c(CCNc3ncnc4nc[nH]c34)cccc2c1,11,24,7,54*,-20,-2
CC(C)O/C(=N/S(=O)(=O)c1ccc(Cl)cc1)c1ccccc1,0,-3,-2,-6,6,-8

# Compound activity: PubChem BioAssay, The Scripps Research Institute Molecular Screening Center
